# Compound activity as filed in PubChem BioAssay.
# Shown are actives, neighbours in structure and some others; about 3.5% of the full set was active somewhere.
# TRAIL sens C8: viability loss with TRAIL in NB7+C8 cells, primary screen, TRAIL sensitizer project, cell-based, ATPlite luminescence | inhibition (viability loss, TRAIL sensitization), % at 10 µM | hit rate 1% among 360,000 | AID 624354, 2012;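 active means compounds causing at least 50% loss of cell viability in the single-dose screen, relative to plate controls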
# TROY signal inh: inhibitors of TROY-driven NF-kB signaling, primary screen, Q293 LMP1-TROYcd cells, NF-kB luciferase, uHTS; Q293 LMP1-TROYcd NF-kB luciferase reporter, 4 h; inhibition, % at 10 µM; hit rate 0.98% among 360,000; AID 1347056, 2019;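 active means compounds whose plate-normalised and pattern-corrected inhibition of the luciferase reporter signal at the single screening dose is 50% or more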
# PPC-1+TRAIL kill: compounds killing PPC-1 cancer cells with TRAIL present, primary screen, TRAIL potentiator project, ATPLite luminescence, uHTS; cell killing (% activity), % at 4 µM or 5 µM; AID 1443, 2008; hit rate 0.41% among 220,000; PPC-1 cells + TRAIL, ATPLite viability luminescence;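 active means cell killing above 50% in the first pass at 4 µM, then a duplicate retest at 5 µM averaging 50% or more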;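 further: plate controls were cells with TRAIL plus DMSO for no effect and medium-only wells lacking cells for full effect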
# Platelet DG rel: inhibitors of platelet dense granule secretion, primary screen, cell-based, MLPCN, human platelets | human platelet-rich plasma, SFLLRN dense granule ATP release, luminescence | inhibition, %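 (compounds screened at 7.5 µM in platelet-rich plasma)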 | hit rate 0.22% among 300,000;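 active means mean replicate score, as percent of positive control, at or above 50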
# TWEAK Fn14 block: inhibitors of TWEAK-Fn14 signaling, primary screen, luciferase reporter cells, uHTS. hit rate 2% among 360,000. AID 1159606, 2016. inhibition, % at 10 µM. TWEAK-stimulated Fn14 reporter cells, luciferase luminescence, 8 h; in the data active means inhibition above about 50%
# HSP90 refold inh: HSP90 inhibitors, primary screen, cell lysate, luminescence; Rabbit reticulocyte lysate, luciferase refolding luminescence, 3 h; inhibition, % at 5.6 µM; Heat shock protein HSP 90 (rabbit reticulocyte lysate; luciferase refolding); hit rate 0.91% among 290,000;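 active means inhibition above the screen-wide mean plus 3 SD, computed separately per campaign, cut at about 16% in these data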;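 further: 0% = DMSO wells and 100% = 60 µM geldanamycin wells; inhibitors lower the luminescence because luciferase stays unfolded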
# Numbers without * were called inactive; . = no result shown.
SMILES,TRAIL sens C8,TROY signal inh,PPC-1+TRAIL kill,Platelet DG rel,TWEAK Fn14 block,HSP90 refold inh
COc1ccc2c(C(=O)CCl)c[nH]c2c1,12,4,23,12,53*,0
COc1ccc(C(=O)N2CCN(c3ccc([N+](=O)[O-])c(NCCc4ccc(OC)c(OC)c4)c3)CC2)cc1,40,63*,38,-6,92*,8
CCC(C)c1ccccc1N1CC(C(=O)N2CCN(S(=O)(=O)c3ccccc3Br)CC2)CC1=O (centres undefined),16,4,.,22,-11,.
O=C(O)C(Cc1ccccc1)N1C(=O)C=CC1=O (centres undefined),-3,3,.,.,11,.
CCOC(=O)C(C)(C)N(Cc1ccc(C)cc1)S(=O)(=O)c1ccc(Cl)c([N+](=O)[O-])c1,40,30,42,-13,60*,-4
Cc1ccc(S(=O)(=O)N2c3ccccc3OCC2c2ccccc2)cc1 (centres undefined),8,16,3,3,63*,3
CC1(C)CC(=O)C2=C(C1)NC(Nc1nc3ccccc3o1)=NC2c1ccccn1 (centres undefined),-39,-32,1,-1,2,-7
O=C1/C(=C/N(C(=O)c2ccco2)c2ccc(Cl)cc2)Sc2ccccc21,55*,60*,31,10,83*,16*
N#CC(C#N)c1ccnc2ccccc12,4,43,.,.,59*,.
CN1C=C/C(=C\c2cc[n+](C)c3ccccc23)c2ccccc21,26,1,.,3,28,17*
C=C1CCC[C@]2(C)C[C@H]3OC(=O)C(CNC(C)CC)[C@H]3CC12 (some centres undefined),3,-14,.,-9,4,3
CCCCNC1C(CC)C(CCC)C(C#N)(C#N)C1(C#N)C#N (centres undefined),2,17,10,-4,56*,5
COc1cc(/C=N/NC(=O)/C(=C/c2ccccc2)CCO)ccc1O,2,-56,17,56*,-12,2
O=C(NCc1cccc(Cl)c1)c1cccc2c(-c3cccnc3)coc12,9,56*,.,.,90*,.
NC(=O)C1(N2CCCCC2)CCN(C(=O)Nc2ccccc2C(F)(F)F)CC1,.,.,19,53*,.,-2
COc1ccc(NC(=O)Cc2nnc(SCC(=O)NC3=NCCS3)n2C)cc1,-9,-16,.,13,26,-3
O=C(Nc1ccc2nc(C(F)(F)F)[nH]c2c1)[C@@H]1O[C@H](CO)[C@@H](O)[C@H]1O,3,-13,.,.,16,.
O=c1c2c3c(sc2ncn1/N=C/c1ccc([N+](=O)[O-])o1)CCCC3,31,13,17,-1,64*,-1
Cc1ccc(C(=O)NNC(=O)c2cc(OCC(F)(F)F)ccc2OCC(F)(F)F)cc1,22,-19,24,11,1,-2
CCC(C(=O)NCCCN1CCCC1=O)n1c2ccccc2c2nc(=O)cc(C)n21 (centres undefined),13,8,.,2,35,-1
C=CCN1c2ccccc2[C@]23C[C@@H](C(=O)OC)N(C(=O)NCCC)C2=NC(C(=O)OC)=C(C(=O)OC)[C@H]13,8,-9,16,3,-37,.
Cc1csc(NC(=O)C2CCCC2)n1,-14,.,9,2,62*,5
CCC(C)(C)NC(=O)C(c1ccc(F)cc1)N(CCOC)C(=O)CCC(=O)Nc1nccs1 (centres undefined),-4,-11,.,-8,22,-1
COc1cccc(C(=O)NCC(=O)NCc2cc(=O)n(C)c(=O)n2C)c1OC,6,-8,.,-5,-6,-4
COc1cc(C=C2CCCC(=Cc3ccc(OCC4CO4)c(OC)c3)C2=O)ccc1OCC1CO1 (centres undefined),16,-4,.,.,73*,.
SMILES,TRAIL sens C8,TROY signal inh,PPC-1+TRAIL kill,Platelet DG rel,TWEAK Fn14 block,HSP90 refold inh
O=C(Nc1nccs1)c1ccc(-c2ccc([N+](=O)[O-])cc2)o1,23,41,28,-3,18,6
CC(C)=CC1C(C(=O)Nc2ccc(S(=O)(=O)N3CCOCC3)cc2)C1(C)C (centres undefined),4,4,.,-2,-10,.
Brc1nc(-c2ccccc2)nc(-c2ccccc2)c1Br,94*,-27,.,0,4,.
O=c1[nH]c2ccc(Cl)cc2c(-c2ccccc2)c1SC(=S)N1CCOCC1,19,20,6,-4,31,-3
CCC(=O)c1ccc(N2CCN(C(=O)COc3ccc(F)cc3)CC2)c(F)c1,-3,.,5,-2,81*,0
CCOc1cc(/C=N/O)ccc1OCc1ccc([N+](=O)[O-])cc1,-2,-23,20,3,-12,-3
COc1cccc(-c2nc3ccc(C(=O)N4CCCC(O)C4)cc3o2)c1 (centres undefined),13,-45,.,-10,7,-2
Cc1nn(CCC#N)c2nc(-c3ccccc3)cc(C(F)(F)F)c12,4,52*,40,12,25,-2
CC(=O)c1ccc(N2CCN(C(=O)COc3ccc(F)cc3)CC2)c(F)c1,5,21,-14,-2,-8,2
C=CCOc1ccccc1CNc1ccccc1C,-3,18,13,2,69*,0
CCCCOC(=O)CCc1c(C)[nH]c(=O)c(C#N)c1C,6,4,-8,61*,-13,-3
COc1ccc(-c2noc(CCC(=O)N3CCN(c4cccc(F)c4)CC3)n2)cc1,-8,32,.,.,18,.
Cc1cccc(C(=O)OCC(=O)c2ccc3c(c2)OCCO3)c1O,36,54*,.,.,13,.
c1ccc(-c2noc(-c3ccc4ccccc4c3)n2)cc1,55*,69*,22,17,81*,13
CN(C)CCCN(C(=O)c1ccc(S(=O)(=O)N(C)C2CCCCC2)cc1)c1nc2ccc(F)cc2s1,23,-12,.,-6,-2,1
CC(NC(=O)C1CCN(CCOc2ccc(Cl)cc2)CC1)c1cccc2ccccc12 (centres undefined),23,14,.,.,0,.
Cc1nn(C)cc1S(=O)(=O)Nc1ccc2c(c1)OCCO2,2,82*,1,3,77*,4
Cc1nc(NC(=O)c2ccc([N+](=O)[O-])cc2Cl)sc1C(=O)N(C)C,1,6,20,-5,12,8
CCc1noc(C)c1C(=O)N1CCN(c2cccc(Cl)c2)CC1,-2,3,.,.,11,.
Cc1ccc(-n2nnnc2-c2cnc(N3CCCC3)nc2C(F)(F)F)cc1,2,21,15,1,33,-3
CCCCc1c(-c2ccccc2Br)ncn1CCc1ccccc1OC,25,41,.,.,47,.
C(=C\CSc1nnnn1-c1ccccc1)/CSc1nnnn1-c1ccccc1,-9,-3,3,4,10,8
